According to PubChem BioAssay (NCI):
This is part of a sample that, as a whole, favours compounds with a hit. Of some 83,000 tested, about 20% had one in any assay.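 Growth was measured after 48 h exposure to one concentration of compound in 96-well plates. Values under 10 count as active.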 Activity calls are given as the source filed them.

Legend:
Experiment in all cases: NCI-60 one-dose screen, 48 h (100 = growth as untreated, 0 = no growth, -100 = all killed)
[1] = tested on: NCI-H226 lung; conditions: 10 µM
[2] = tested on: NCI-H322M lung; conditions: 10 µM
[3] = tested on: HOP-62 NSCLC; conditions: 10 µM
[4] = tested on: NCI-H460 lung; conditions: 10 µM
[5] = tested on: A549/ATCC NSCLC; conditions: 10 µM
[6] = tested on: 786-0 renal; conditions: 10 µM
[7] = tested on: DU-145 prostate; conditions: 10 µM
[8] = tested on: SF-268 CNS; conditions: 10 µM
[9] = tested on: SF-295 CNS; conditions: 10 µM
[10] = tested on: SF-539 CNS; conditions: 10 µM
[11] = tested on: HCT-15 colon; conditions: 10 µM
[12] = tested on: SNB-75 CNS; conditions: 10 µM
[13] = tested on: SNB-19 CNS; conditions: 10 µM
[14] = tested on: U251 CNS; conditions: 10 µM
[15] = tested on: PC-3 prostate; conditions: 10 µM
[16] = tested on: EKVX NSCLC; conditions: 10 µM
[17] = tested on: UO-31 renal; conditions: 10 µM
[18] = tested on: ACHN renal; conditions: 10 µM
[19] = tested on: HL-60(TB) leukemia; conditions: 10 µM unless noted
[20] = tested on: CCRF-CEM leukemia; conditions: 10 µM

Measured: growth

COC(=O)[C@H]1[C@@H](O)[C@@]2(O)c3c(OC)cc(OC)cc3O[C@@]2(c2ccc(OC)cc2)[C@@H]1c1ccccc1
active: [1] 3.03% | [2] -19% | [3] -11.6% | [4] 2.19% | [5] -14.9% | [6] 0.303% | [7] -9.42% | [8] 0.0752% | [9] -14.4% | [10] -25.6% | [11] -3.06% | [12] -6.18% | [13] -4.86% | [14] -5.73% | [15] -7.51% | [16] -5.16% | [17] -20.5% | [18] -23% | [19] -21.8% | [20] 4.76%

CN(CCF)/N=N/c1nc[nH]c1C(N)=O
inactive: [1] 47.6% | [2] 60% | [3] 26.5% | [4] 38.6% | [5] 98.8% | [6] 41.8% | [7] 24.6% | [8] 36.8% | [9] 19.9% | [10] 38.5% | [11] 57.6% | [12] 31.4% | [13] 98.8% | [14] 90.9% | [15] 55.1% | [16] 75.9% | [17] 21.1% | [18] 36.6% | [19] 21.6% | [20] 20.8%

COc1cc2c(O[C@@H]3OC[C@H](O)[C@H](O)[C@H]3O)c3c(c(-c4ccc5c(c4)OCO5)c2cc1OC)C(=O)OC3
inactive: [1] 80.7% | [2] 82% | [3] 59.1% | [4] 71.9% | [5] 91% | [6] 78.9% | [7] 53.2% | [8] 66.7% | [9] 40.5% | [10] 53.6% | [11] 70.3% | [12] 18% | [13] 97% | [14] 54.8% | [15] 67.1% | [16] 70% | [17] 82.2% | [18] 67.6% | [19] 32.6% | [20] 46.6%

COc1cc(OC)c(S(=O)(=O)N(CCCl)CCCl)cc1C(=O)/C=C/c1ccc(Cl)cc1
inactive: [1] 78.9% | [2] 71.9% | [3] 91.7% | [4] 77.7% | [5] 71.5% | [6] 64.4% | [7] 68.8% | [8] 73.2% | [9] 88.7% | [10] 51.3% | [11] 31.6% | [12] 37.8% | [13] 65.2% | [14] 55.1% | [15] 70.3% | [16] 85.5% | [17] 66.9% | [18] 65.3% | [19] 49.4% | [20] 16.4%

CC(=O)O[C@@H]1C[C@H]2O[C@@H]3C=C(C)CC[C@]3(C)[C@]1(C)[C@]21CO1
inactive: [1] 22.3% | [2] 18.8% | [5] 12.8% | [7] 16.8% | [8] 15.3% | [9] 34.1% | [12] 29.4% | [15] 24.8% | [16] 26% | [17] 53.3% | [18] 23%
active: [3] 6.11% | [4] 6.94% | [6] 7.07% | [10] -23.1% | [11] 3.87% | [13] 3.18% | [14] 5.85% | [19] -33.9% | [20] -3.18%

C=C1[C@@H](C)C2[C@H](Cc3ccccc3)NC(=O)[C@]23[C@H](OC(C)=O)/C=C/[C@@](C)(O)C(=O)[C@@H](C)C/C=C/[C@H]3[C@@H]1O (stereo not given in full)
active: [3] 9.38% | [12] -10.7% | [17] -14.6%
inactive: [1] 53.4% | [2] 87.9% | [4] 26.3% | [5] 22.7% | [6] 28.8% | [7] 48% | [8] 34.5% | [9] 51.4% | [10] 24% | [11] 45.8% | [13] 50.4% | [14] 29.1% | [15] 69.4% | [16] 50.5% | [18] 41.9% | [19] 31.7% | [20] 48.7%

CC1=C[C@H]2O[C@@H]3C[C@H]4OC(=O)/C=C\C=C\[C@H]([C@@H](C)O)OCC[C@@H](C)[C@H](O)C(=O)OC[C@@]2(CC1)[C@]4(C)[C@]31CO1
active: [1] -50.5% | [2] -19.5% | [3] -34.5% | [4] -5.9% | [5] -21.1% | [6] -43.3% | [7] -18.4% | [8] -0.597% | [9] -38.8% | [10] -36.5% | [11] -7.55% | [12] -48.3% | [13] -14.3% | [14] -20.4% | [15] -22.9% | [16] -28.5% | [17] -33.6% | [18] -13.6% | [19] -50.3% | [20] -7.82%
